Results filed as inconclusive are left out. Where a call stands in place of a potency, no number is given. Activity calls are given as the source filed them. Calls come from the whole dose curve; as a rule, active = well fitted cell-killing curve with a large enough effect; inconclusive = small, poorly fitted or top-dose-only effect, or effect the other way; inactive = no such curve, though single readings can be large or run the other way.
Experiment: Quantitative High-Throughput drug screen in 47 multiple myeloma cell lines against the NCATS MIPE library collection: RPMI8226_ATCC cell viability assay (AID 1919871); note: nearly all actives have a fitted effect of over 30% in size
Conditions: RPMI8226 myeloma viability, CellTiter-Glo ATP luminescence, 48 h; series mostly up to 45.8 µM
Summary of the method: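 MIPE 4.0 approved/investigational drugs; 500 cells/well; 48 h 37 °C humidified 5% CO2; CTG luminescence readout; DMSO = 100%, media = 0% viability.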
Potency is the fitted concentration of half-maximal effect.

SMILES | Potency
CCCC(CCC)C(=O)O | inactive
Cc1cn[nH]c1 | 0.118 µM (active)
N#CC[C@H](C1CCCC1)n1cc(-c2ncnc3[nH]ccc23)cn1 | inactive
COc1ccc(C2=N[C@H](c3ccc(Cl)cc3)[C@H](c3ccc(Cl)cc3)N2C(=O)N2CCNC(=O)C2)c(OC(C)C)c1 | 20.9 µM (active)
CCOc1cc(C=C2C(=O)N(c3ccccc3)N=C2C)cc(Cl)c1OCC(=O)OC | inactive
CC(c1cc2ccccc2s1)N(O)C(N)=O (stereo not drawn) | inactive
CCOC(=O)C1=C[C@]2(CC)CCCN3CCc4c(n1c1ccccc41)[C@@H]32 | 14.8 µM (active)
CCN(c1ccccc1)c1cc(NC)[n+](C)c(C)n1 | inactive
COc1ccc(-c2c(-c3ccc(O)cc3O)n[nH]c2C)cc1 | inactive
NCCc1ccc(O)c(O)c1 | 18.7 µM (active)
COc1ccc(-c2ccc3c(N4CCOCC4)nc(N4C[C@@H](C)O[C@@H](C)C4)nc3n2)cc1CO | 0.0935 µM (active)
O=c1n(CCCN2CCN(c3cccc(Cl)c3)CC2)nc2ccccn12 | inactive
O=C(C=Cc1ccc(/C=C/C(=O)Nc2ccc(C3=NCCN3)cc2)cc1)Nc1ccc(C2=NCCN2)cc1 | inactive
OC(CN1CCC(Cc2ccc(F)cc2)CC1)c1ccc(Cl)cc1 (stereo not drawn) | inactive
Oc1ccc(C2CNCCc3c2cc(O)c(O)c3Cl)cc1 (stereo not drawn) | inactive
COc1ccc([C@@H]2CC(=O)c3c(O)cc(O[C@@H]4O[C@H](CO[C@@H]5O[C@@H](C)[C@H](O)[C@@H](O)[C@@H]5O)[C@@H](O)[C@H](O)[C@@H]4O)cc3O2)cc1O | inactive
CCOc1ccc(Cc2cc([C@@H]3O[C@H](CO)[C@@H](O)[C@H](O)[C@@H]3O)ccc2Cl)cc1 | inactive

SMILES | Potency
N[C@@H]1CONC1=O | inactive
COc1cc2nccc(Oc3ccc(NC(=O)NC4CC4)c(Cl)c3)c2cc1C(N)=O | 20.9 µM (active)
Cc1[nH]c(=O)c(C#N)cc1-c1ccncc1 | inactive
Nc1nccc(-c2ccc3noc(-c4ccc(Cl)cc4)c3c2)n1 | inactive
CCCc1nc2c(C)cc(-c3nc4ccccc4n3C)cc2n1Cc1ccc(-c2ccccc2C(=O)O)cc1 | inactive
COc1ccc(CC2=NN3C([C@@H](CCc4ccccc4)[C@@H](C)O)=NC(C)C3C(=O)N2)cc1OC (stereo partly drawn) | inactive
NC(=O)C1CCCc2c1[nH]c1ccc(Cl)cc21 (stereo not drawn) | inactive
Nc1nc2[nH]cc(CCc3ccc(C(=O)N[C@@H](CCC(=O)O)C(=O)O)cc3)c2c(=O)[nH]1 | 0.264 µM (active)
Nc1nc2c(ncn2COCCO)c(=O)[nH]1 | inactive
CCN(CC)CCCC(C)Nc1nc(C)cc(Nc2ccc3nc(C)cc(N)c3c2)n1 (stereo not drawn) | inactive
Cc1ccccc1C(OCCN(C)C)c1ccccc1 (stereo not drawn) | inactive
Cc1cnc(NC(=O)C2=C(O)c3ccccc3S(=O)(=O)N2C)s1 | inactive
CCCn1c(=O)c2[nH]c(C34CC5CC3C[C@@H](C5)C4)nc2n(CCC)c1=O | 8.33 µM (active)
CC(=O)Oc1ccccc1C(=O)O | inactive
Cc1cc2c(C(C)C)c(O)c(O)c(C=O)c2c(O)c1-c1c(C)cc2c(C(C)C)c(O)c(O)c(C=O)c2c1O | 20.9 µM (active)
COc1cc2c(cc1OC)CN(CCc1ccc(NC(=O)c3cccc4c(=O)c5cccc(OC)c5[nH]c34)cc1)CC2 | inactive

From PubChem BioAssay (NCATS)
